Measurements taken from PubChem BioAssay (NCI).
“And” between values parts separate entries of the source, which are not always exact repeats. Identical values can stand only once. The panel holds about 83,000 compounds, 20% with a hit somewhere; the sample as a whole holds those more often.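 Testing used 96-well plates and a 48-hour single-concentration exposure. Example: -40 means 40% of the starting cells died.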 Unmarked numbers belong to inactive results. The source made the active and inactive calls. How the source made its calls: active means growth percent below 10; inactive means the rest.

test system: COLO 205 colon; assay: NCI-60 one-dose screen, 48 h (100 = growth as untreated, 0 = no growth, -100 = all killed); conditions: 10 µM

Q: Which growth does the source give for `COc1ccc(C(=O)C(CN(C)C)CN(C)C)cc1` here?
A: The growth was -75.3% (active).

Q: How did the growth turn out when `Cc1ccc(Sc2ccccc2N)cc1` was run?
A: The growth was 96.8%.

Q: Which growth does the source give for `O=[N+]([O-])c1cc[n+]([O-])cc1` here?
A: The growth was 117%.

Q: For `CC1=CC(=C(c2ccc(N)cc2)c2ccc(N)cc2)C=CC1=N`, which growth is on record?
A: The growth was -8.22% (active) and -56.6% (active).

Q: With `CN(C)CCOC1(Cc2ccc(Cl)cc2Cl)CCC(C(C)(C)C)CC1` (stereo not drawn) as the compound, how does the growth read?
A: The growth was -89.2% (active) and -87.9% (active).

Q: Which growth does the source give for `Cc1cc(N(CCOS(C)(=O)=O)CCOS(C)(=O)=O)ccc1C=Nc1ccc(-c2nc(Cc3ccccc3)sc2C)cc1` here?
A: Its growth is -71.3% (active).

Q: Which growth does the source give for `C#CCN(Cc1ccc2nc(N)[nH]c(=O)c2c1)c1ccc(C(=O)NC(CCC(=O)O)C(=O)O)cc1` (stereo not drawn) here?
A: Its growth is 67.4%.

Q: With `C=C1C(=O)OC2CC1C(OC(C)=O)C/C(C)=C/CC/C(C)=C\CCC2(C)O` (stereo not drawn) as the compound, how does the growth read?
A: Its growth is 0.7% (active).
